Screening results (PubChem)
Compounds with a hit are over-represented: about 11% of the library has one in this group of screens.
L3MBTL1 inh – blocks human L3MBTL1; Q9Y468; AlphaScreen L3MBTL1–H3K9me1 peptide binding; Potency, µM (doses to about 57.1 µM), inactives show at the highest dose activity, negative = inhibition, hits mostly inhibitors; hit rate 0.66% among 230,000; note: % is set by controls: 0 for no effect and ±100 for the full control effect; nearly all actives have a fitted effect of over 60% in size
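First, the protein-peptide complex forms for 30 min at room temperature (L3MBTL1 50 nM, biotinylated H3K9me1 peptide 75 nM). Next, compounds are pin-transferred and incubated 30 min. Finally, AlphaScreen beads are added and read after 30 min.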
G9a block – inhibitors of human histone lysine methyltransferase G9a; AID 504332; G9a H3K9 monomethylation, AlphaScreen, 2 h; Q96KQ7; hit rate 8.8% among 350,000; Potency, µM (doses to about 102 µM), without a hit: at the top dose activity, negative = inhibition, actives largely listed as inhibitors; note: % is set by controls: 0 for no effect and ±100 for the full control effect; nearly all actives have a fitted effect of over 75% in size
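Readings reflect AlphaScreen signal from monomethyl-H3K9 antibody detection. HMT at 20 nM; substrate b-H3K9 500 nM; cofactor SAM 20 uM; 2 h RT reaction; compounds tested as titrations in qHTS with 15 min preincubation.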
BAZ2B inh – BAZ2B (human) inhibition; Potency, µM (series often up to 114 µM), for the others: top-dose activity change, negative = inhibition, usual class: inhibitors; AlphaScreen BAZ2B-H3K14Ac peptide displacement; hit rate 4.4% among 360,000; Q9UIF8; note: % is set by controls: 0 for no effect and ±100 for the full control effect; nearly all actives have a fitted effect of over 60% in size
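AlphaScreen luminescence quantifies BAZ2B engagement of H3K14Ac peptide; the protein and biotinylated peptide are both at 50 nM final, buffer PBS pH 7.4 with 0.01% Tween-20, all steps at room temperature.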
HP1b binding inh – blocks HP1-beta chromodomain binding to methylated histone tails | hit rate 0.56% among 390,000 | Potency, µM (doses to about 114 µM), inactives show top-dose activity change, negative = inhibition, most hits filed as inhibitors | AlphaScreen HP1-beta / biotin-H3K9me3 peptide binding; note: nearly all actives have a fitted effect of over 70% in size
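HP1-beta protein (50 nM final) preincubated 30 min at room temperature with biotinylated H3(1-18)K9me3 peptide (50 nM) in PBS pH 7.4, 0.01% Tween-20, then compound added for 30 min. AlphaScreen streptavidin donor/nickel chelate acceptor beads (10 ug/mL final), 30 min dark, luminescence read.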
JMJD2A Tudor inh – JMJD2A Tudor domain (human) inhibition; O75164; AlphaScreen JMJD2A-Tudor / H3K4me3 peptide binding; Potency, µM (highest dose often 114 µM), without a hit: at the highest dose activity change, negative = inhibition, usual class: inhibitors; hit rate 4.4% among 390,000; AID 504339; note: % is set by controls: 0 for no effect and ±100 for the full control effect; nearly all actives have a fitted effect of over 50% in size
Target sequence (O75164 whole entry, looked up, the tested form may be a part): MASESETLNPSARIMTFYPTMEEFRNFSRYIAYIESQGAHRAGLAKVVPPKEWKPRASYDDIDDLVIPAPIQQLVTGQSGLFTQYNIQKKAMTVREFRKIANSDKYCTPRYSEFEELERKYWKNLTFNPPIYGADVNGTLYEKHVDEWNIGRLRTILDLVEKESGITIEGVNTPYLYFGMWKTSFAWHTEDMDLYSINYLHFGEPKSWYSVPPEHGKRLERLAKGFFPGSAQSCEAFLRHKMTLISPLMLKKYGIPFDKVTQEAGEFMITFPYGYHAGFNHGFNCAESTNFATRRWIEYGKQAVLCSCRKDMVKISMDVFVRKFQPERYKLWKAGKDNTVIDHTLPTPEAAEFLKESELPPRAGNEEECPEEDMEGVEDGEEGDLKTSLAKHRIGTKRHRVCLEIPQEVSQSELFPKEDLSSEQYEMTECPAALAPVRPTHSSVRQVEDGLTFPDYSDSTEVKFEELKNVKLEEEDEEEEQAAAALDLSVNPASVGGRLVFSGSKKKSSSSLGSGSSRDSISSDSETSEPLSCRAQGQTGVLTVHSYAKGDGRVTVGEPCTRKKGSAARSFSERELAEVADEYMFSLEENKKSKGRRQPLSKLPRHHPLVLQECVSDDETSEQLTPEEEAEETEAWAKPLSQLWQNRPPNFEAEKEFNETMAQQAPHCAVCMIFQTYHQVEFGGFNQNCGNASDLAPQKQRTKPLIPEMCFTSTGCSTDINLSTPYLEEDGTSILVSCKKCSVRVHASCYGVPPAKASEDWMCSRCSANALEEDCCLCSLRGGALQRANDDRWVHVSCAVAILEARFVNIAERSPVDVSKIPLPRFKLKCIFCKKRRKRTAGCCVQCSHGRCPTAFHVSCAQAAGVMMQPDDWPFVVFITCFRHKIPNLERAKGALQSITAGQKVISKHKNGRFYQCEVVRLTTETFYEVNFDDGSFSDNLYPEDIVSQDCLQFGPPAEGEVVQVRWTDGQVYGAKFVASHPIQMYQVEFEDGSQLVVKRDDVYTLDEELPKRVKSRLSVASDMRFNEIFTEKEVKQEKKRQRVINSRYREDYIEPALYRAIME
The depositor's hits bear a star; ! = not confirmed by another sample; [ ] = remark or other dose. Calls come from the whole dose curve; as a rule, active = well fitted inhibition curve with a large enough effect; inconclusive = small, poorly fitted or top-dose-only effect; inactive = no such curve, though single readings can be large or run the other way. Potency is the fitted concentration of half-maximal effect.

How did O=C(O)C(Cc1c[nH]c2ccccc12)NS(=O)(=O)c1ccc(Cl)cc1 (centres undefined) do in these assays?
L3MBTL1 inh: -17%; G9a block: inconclusive; BAZ2B inh: 8%; HP1b binding inh: 13%; JMJD2A Tudor inh: 1%

What do the screens show for `Cc1nn(S(=O)(=O)c2ccc(F)cc2)c(C)c1S(=O)(=O)N1CCCCC1`?
G9a block: 22%[0.501 µM]; BAZ2B inh: -2%; HP1b binding inh: 51%; JMJD2A Tudor inh: -27%

What do the screens show for `O=C(O)CCCn1c(O)c(C=C2N=c3ccccc3=N2)sc1=S`?
G9a block: -107%[59 µM]; BAZ2B inh: inconclusive; HP1b binding inh: 23%; JMJD2A Tudor inh: -34%

How did Cc1nn(S(=O)(=O)c2ccccc2)c(C)c1S(=O)(=O)N1CCOCC1 do in these assays?
G9a block: 79µM*; BAZ2B inh: -27%; HP1b binding inh: 43%[57 µM]; JMJD2A Tudor inh: -27%

What do the screens show for `Cc1ccc(C)c(CSc2nc(-c3ccccc3F)nc3c2Cc2c(CO)cnc(C)c2O3)c1`?
G9a block: 2%[59 µM]; BAZ2B inh: -16%; HP1b binding inh: 56%; JMJD2A Tudor inh: -6%

How did O=C(CCCc1c[nH]c2ccccc12)Nc1ncccc1O do in these assays?
G9a block: 6%; BAZ2B inh: 56µM*; HP1b binding inh: 14%; JMJD2A Tudor inh: -28%

What do the screens show for `COc1cc(/C=C2/SC(=NCc3ccccc3)N(Cc3ccccc3)C2=O)ccc1O`?
G9a block: 0%[59 µM]; BAZ2B inh: -7%; HP1b binding inh: 11%; JMJD2A Tudor inh: -32%

What do the screens show for `CCOc1ccc(C(C)NC(=S)NCc2ccc(F)cc2)cc1` (centres undefined)?
BAZ2B inh: -28%; HP1b binding inh: 41%; JMJD2A Tudor inh: -5%

What do the screens show for `CC(=O)n1cc(N(C(=O)CCl)c2ccc([N+](=O)[O-])cc2)c2ccccc21`?
L3MBTL1 inh: -8%; G9a block: 50µM*; BAZ2B inh: -33%; HP1b binding inh: 2%; JMJD2A Tudor inh: -30%

Results for Cn1c(SCC(=O)Nc2ccc3c(c2)OCO3)nnc1C(F)(F)F ?
L3MBTL1 inh: 1%; HP1b binding inh: 37%; JMJD2A Tudor inh: -14%

What do the screens show for `O=C1CN(S(=O)(=O)c2cccc(C(=O)O)c2)c2ccccc2N1`?
G9a block: 50µM*; BAZ2B inh: 5%; HP1b binding inh: 7%; JMJD2A Tudor inh: -7%

Results for COc1ccc(C2=NO[C@@H]3C(=O)N(c4cccc(C)c4C)C(=O)[C@H]23)cc1OC ?
G9a block: 23%[59 µM]; BAZ2B inh: 5%; HP1b binding inh: 20%; JMJD2A Tudor inh: -20%

What do the screens show for `O=C(CCl)Nc1c2c(nn1-c1ccccc1)CSC2`?
G9a block: 6%[59 µM]; BAZ2B inh: -13%; HP1b binding inh: -18%[57 µM]; JMJD2A Tudor inh: 45µM*

Results for CCC1CCCCN1C(=O)CSc1n[nH]c(-c2ccccc2Cl)n1 (centres undefined) ?
G9a block: -36%[59 µM]; BAZ2B inh: 0%; HP1b binding inh: 23%[57 µM]; JMJD2A Tudor inh: -6%

Results for COc1ccc(C(=O)NC(=S)N2CCN(c3ccccc3O)CC2)cc1 ?
L3MBTL1 inh: -7%; HP1b binding inh: 18%; JMJD2A Tudor inh: -20%

How did COc1ccccc1N1CCN(/N=C\c2ccccc2)CC1 do in these assays?
L3MBTL1 inh: 12%[2.29 µM]; G9a block: -13%[0.501 µM]; BAZ2B inh: inconclusive; HP1b binding inh: -11%; JMJD2A Tudor inh: -34%

What do the screens show for `O=C(CN1CCCN(Cc2cccc(F)c2)S1(=O)=O)Nc1ccc2c(c1)OCCO2`?
G9a block: 4%[12.7 µM]; BAZ2B inh: -17%; HP1b binding inh: 26%; JMJD2A Tudor inh: -3%

What do the screens show for `CCOC(=O)/C=C(\C)Sc1cc(O)c2ccccc2c1O`?
L3MBTL1 inh: inconclusive; G9a block: 2.5µM*; BAZ2B inh: 28µM*; HP1b binding inh: 7.9µM*; JMJD2A Tudor inh: 7.9µM*

How did O=C(Cc1ccccc1)Nc1sc2c(c1C(=O)Nc1ccc(Cl)cc1)CCOC2 do in these assays?
JMJD2A Tudor inh: -24%

Results for Cc1ccc(/C(O)=C2\C(=O)C(=O)N(C)C2c2ccc([N+](=O)[O-])cc2)cc1 (centres undefined) ?
L3MBTL1 inh: -1%[2.29 µM]; G9a block: 8%[0.501 µM]; BAZ2B inh: -21%; HP1b binding inh: 30%; JMJD2A Tudor inh: -7%

How did COc1ccc2cc(C(=O)/C=C/c3cc(OC)c(O)c(OC)c3)ccc2c1 do in these assays?
G9a block: 50µM*; BAZ2B inh: inconclusive; HP1b binding inh: inconclusive; JMJD2A Tudor inh: inconclusive

What do the screens show for `C#CCOCCOCCOCCNc1nc(N2CCN(C(=O)[C@H](Cc3ccc(O)cc3)n3cc([C@@H](N)C(C)CC)nn3)CC2)nc(N2CCN(C(=O)[C@H](Cc3cc4ccccc4[nH]3)n3cc([C@@H](N)C(C)CC)nn3)CC2)n1` (some centres undefined)?
L3MBTL1 inh: inconclusive; G9a block: -112%[59 µM]; BAZ2B inh: 28µM*; HP1b binding inh: -30%; JMJD2A Tudor inh: 45µM*

How did Cc1cccc(NC2SC(=O)NC2=O)c1 (centres undefined) do in these assays?
L3MBTL1 inh: 4%; G9a block: 50µM*; BAZ2B inh: inconclusive; HP1b binding inh: 0%; JMJD2A Tudor inh: inconclusive

Results for COc1cccc(-c2cc(NCc3cccc(C)c3)ncn2)c1 ?
G9a block: -9%[0.501 µM]

Results for Cc1ccc(NC(=O)CCS(=O)(=O)c2cccc3nsnc23)c(C)c1 ?
G9a block: 3%[59 µM]; BAZ2B inh: 2%; HP1b binding inh: 35%; JMJD2A Tudor inh: -8%

How did O=C(/C=C\NCC(=O)c1ccccc1)c1ccc2ccccc2c1 do in these assays?
L3MBTL1 inh: -13%; G9a block: 7.9µM*; BAZ2B inh: -34%; HP1b binding inh: -14%; JMJD2A Tudor inh: inconclusive

What do the screens show for `O=C1c2ccccc2C(=O)c2c1cccc2N1CCOCC1`?
L3MBTL1 inh: inconclusive; BAZ2B inh: 16µM*; HP1b binding inh: 40µM*; JMJD2A Tudor inh: 35µM*

Results for COc1ccc(-n2nc(C(=O)NCC(=O)N3CCN(c4ccccc4OC)CC3)c3ccccc3c2=O)cc1OC ?
G9a block: 9%; BAZ2B inh: -13%; HP1b binding inh: 8%; JMJD2A Tudor inh: -19%

What do the screens show for `Fc1ccccc1-n1ncc2c1ncn1nc(Cc3ccccc3)nc21`?
G9a block: -10%[59 µM]; BAZ2B inh: 4%; HP1b binding inh: 24%; JMJD2A Tudor inh: -2%

What do the screens show for `COc1ccc(C2=NC(C)(C)N(CC(=O)Nc3cccc(C)c3)C2=O)cc1`?
G9a block: 16%[59 µM]; BAZ2B inh: -21%; HP1b binding inh: 46%; JMJD2A Tudor inh: -3%

Results for C=CCn1c(SCC(=O)Nc2nc(C)cs2)nnc1C(C)NC(=O)c1ccccc1Cl (centres undefined) ?
L3MBTL1 inh: -3%; G9a block: inconclusive; BAZ2B inh: -6%; HP1b binding inh: 19%; JMJD2A Tudor inh: 89µM*

How did O=C(CCS(=O)(=O)c1ccccc1)Nc1nc(-c2cccs2)cs1 do in these assays?
L3MBTL1 inh: -2%; G9a block: 50µM*; BAZ2B inh: -28%; HP1b binding inh: 22%; JMJD2A Tudor inh: -10%
